# Source: PubChem
# An excerpt weighted towards active compounds, which were near 14% of everything screened.
# NS1 inh – influenza NS1 inhibition | 270,000 tested, 0.4% active | Potency, µM (top dose mostly 46.1 µM); calls by dose curve; further: actives are rising curves; nearly all actives have a fitted effect of over 50% in size
#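 S. cerevisiae expressing influenza A NS1, grown in glucose, washed, then diluted 1:100 into pH 6.0 -URA galactose medium with 23 nl compound. Growth recovery read as OD600; NS1-free strain serves as control.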
# FBPA Giardia inh – Giardia lamblia aldolase inhibition; purified Giardia FBPA; Potency, µM (series often up to 59.6 µM), hits mostly inhibitors; 290,000 tested, 0.71% active; AID 2451; A8B2U2; further: nearly all actives have a fitted effect of over 55% in size
#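 Giardia FBPA (40 nM reagent) was preincubated 10 min at RT with compound (up to 57.5 uM final), then substrate plus GAPDH/TPI/NAD/arsenate coupling system with diaphorase/resazurin was added; resorufin fluorescence (525/598 nm) was read after 20 min.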
# CHX counter – counter-screen for Shiga toxin inhibitors: cycloheximide protein synthesis inhibition; cell reporter, cycloheximide protein synthesis inhibition counterscreen; max response, %; 300,000 tested, 12% active; in the data active means max response mostly above about 13%, no sharp cut-off; inactive means mostly below about 14%; further: read at 38.3 µM for the half of the compounds with a filed dose
# Shiga toxin inh – blocks Shiga toxin action in Vero cells | Vero cells, Shiga toxin protein synthesis inhibition reporter | inhibition, % at 38.7 µM | 290,000 tested, 9.2% active | AID 2315; in the data active means inhibition mostly above about 28%, no sharp cut-off; inactive means mostly below about 43%
# LmPK inh – blocks Leishmania mexicana pyruvate kinase activity. Q27686. purified LmPK, Kinase-Glo ATP luminescence, 1 h. Potency, µM (top dose mostly 57.5 µM), usual class: inhibitors. 290,000 tested, 0.37% active. AID 1721
# Target sequence (Q27686 whole entry, looked up): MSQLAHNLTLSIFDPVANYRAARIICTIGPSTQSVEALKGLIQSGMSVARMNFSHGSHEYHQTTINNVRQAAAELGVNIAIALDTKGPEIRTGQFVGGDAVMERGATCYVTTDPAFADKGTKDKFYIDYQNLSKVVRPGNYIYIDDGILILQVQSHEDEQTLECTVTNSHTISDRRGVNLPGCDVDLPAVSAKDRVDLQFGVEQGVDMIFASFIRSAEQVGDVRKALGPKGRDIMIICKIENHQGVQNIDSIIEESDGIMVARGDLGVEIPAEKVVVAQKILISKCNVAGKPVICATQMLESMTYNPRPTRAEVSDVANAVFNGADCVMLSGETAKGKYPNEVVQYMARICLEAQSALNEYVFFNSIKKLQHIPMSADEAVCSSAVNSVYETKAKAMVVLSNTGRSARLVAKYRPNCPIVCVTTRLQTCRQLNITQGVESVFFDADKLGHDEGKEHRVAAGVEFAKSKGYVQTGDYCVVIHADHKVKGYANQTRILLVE
#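 0.1 nM LmPK, 0.5 mM PEP, 0.1 mM ADP; 50 mM imidazole pH 7.2, 7 mM MgCl2, 50 mM KCl; 1 h RT. Kinase-Glo luminescence readout, normalized to no-enzyme (full inhibition) and uninhibited wells.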
# Flu NS1 inh – validation of influenza NS1 protein function inhibitors | shares compounds with NS1 inh | influenza NS1 function cell assay, 15-point titration | activity change, negative = inhibition, % at 32.9 µM | 1,400 tested, under 10 active; calls by dose curve
# Flu PR8 replic – influenza NS1 inhibitors: inhibition of influenza A/PR/8/34 replication | shares compounds with NS1 inh | MDCK infected influenza A/PR/8/34, virus titer TCID50; stronger effect = lower value | virus titer (log TCID50), log10 TCID50 at 5 µM | 95 tested, 30% active; call rule not given here
# Numbers stand for hits; 0 = inactive; ? = inconclusive; - = not tested or not shown; [ ] = remark or other dose. Unless noted, the call rests on the fitted dose curve; in most records, active means well fitted curve in the direction sought with a large enough effect; inconclusive means small, poorly fitted or top-dose-only effect, or another doubt; inactive means no such curve, though single readings can be large; an effect the other way counts as inactive or inconclusive.
SMILES,NS1 inh,FBPA Giardia inh,CHX counter,Shiga toxin inh,LmPK inh,Flu NS1 inh,others
C=C1C(=O)C=C[C@]2(C)C[C@@H]3OC(=O)[C@](C)(O)[C@H]3C[C@@H]12,?,0,35,63,0,0,
CC(=O)c1c(C)[nH]c(C(=O)OCC(=O)N2CCc3ccccc32)c1C,4.47µM,0,24.1,0,0,0,
Cc1ccc(S(=O)(=O)O[C@H]2CC(C(C)(C)C)CC[C@@H]2c2ccccc2)cc1 (some centres undefined),0,-,-,-,-,-,
O=[N+]([O-])c1ccc(N2CCN(S(=O)(=O)c3ccccc3[N+](=O)[O-])CC2)cc1NCc1cccnc1,14.1µM,0,0,0,0,0,
CCCOc1ccc(NC(=O)CC2C(=O)N(Cc3ccccc3)C(=S)N2Cc2cccs2)cc1 (centres undefined),3.55µM,0,22.1,0,0,0,
O=C(O)c1c2c(nc3ccccc13)/C(=C/c1ccccc1[N+](=O)[O-])CCC2,0,0,0,0,0,-,
COC(=O)CCc1c(COC(C)=O)[nH]c(C(=O)OCc2ccccc2)c1C,0,0,0,0,0,-,
O=C(NCCCN1CCOCC1)C1CC(=O)N(C2CCCCC2)C1 (centres undefined),1µM,0,0,0,0,0,
CCOC(=O)c1c(C)[nH]c(C)c1S(=O)(=O)NC(CC)CN1CCOCC1 (centres undefined),0,0,0,0,0,-,
COc1cc2c(cc1OC)/C(=C/C(=O)N1CCOCC1)NC(C)(C)C2,?,?,0,0,0,0,
CN1C(=O)/C(=C/c2ccc(OCc3ccc(F)cc3)cc2)NC1=S,0,0,0,0,0,-,
CO/N=C/C(c1ncc(C(F)(F)F)cc1Cl)S(=O)(=O)c1ccccc1 (centres undefined),0,0,0,0,0,-,
COc1ccc2c(c1)CCC/C2=N\Nc1nc(C(=O)NN)cs1,8.9µM,0,46,76,0,0,
FC(F)Oc1ccc(/C=N/c2c(-c3ccc(OC(F)F)cc3)nc3n2CCS3)cc1,13µM,0,0,0,0,0,
FC(F)(F)c1ccccc1-c1ccc2ncnc(N3CCOCC3)c2c1,-,0,-,-,-,-,
COc1ccc(C(=O)CSc2nnc(-c3ccccn3)n2Cc2ccco2)cc1,?,0,0,0,0,0,
O=C(CNC(=O)C(c1ccccc1)c1ccccc1)N/N=C\c1ccc(C(=O)O)cc1,?,0,0,0,0,0,
O=C(Cn1cnc2c(oc3ccccc32)c1=O)NCCc1ccccc1,5µM,-,-,-,-,0,
Cc1ncc([N+](=O)[O-])n1CCOC(=O)Nc1ccc(Cl)c(Cl)c1,?,0,0,0,0,0,
Brc1ccc(C2Nc3cccc4cccc(c34)N2)o1,?,?,0,0,0,0,
Cc1ccccc1N1C(=O)NC(=O)/C(=C\c2ccc3c(c2)CCCN3Cc2ccccc2)C1=O,?,0,0,0,0,0,
CCOc1ccc(-c2c(C(=O)N/N=C/c3ccc(Cl)cc3)nnn2-c2nonc2N)cc1,0,-,0,0,0,-,
Cn1cccc1C(=O)N1CCC2(CCCN(c3cccc(-c4ccccc4)c3)C2)CC1,-,0,-,-,-,-,
Cc1nnc(-c2ccccc2)o1,0,0,0,0,0,-,
O=C(O)CC/C=C\C[C@@H]1CO[C@H](c2ccccc2Cl)O[C@@H]1c1ccccc1O,-,0,-,-,-,-,
SMILES,NS1 inh,FBPA Giardia inh,CHX counter,Shiga toxin inh,LmPK inh,Flu NS1 inh,others
O=[N+]([O-])c1ccc(CNc2ccc(F)cc2)s1,0,?,0,0,0,-,
Cc1cccc(NC(=O)Cn2c(=O)n(CCc3c[nH]c4ccccc34)c(=O)c3cccnc32)c1,4µM,0,0,0,0,0,
O=C1CSCN1c1cc(Cl)ccc1Cl,?,0,0,0,0,0,
COc1cc(C(C(=O)NC2CCCCC2)N(C(=O)c2snc(C(N)=O)c2N)c2ccc(C)cc2)ccc1O (centres undefined),?,0,0,0,0,0,
Cc1noc(C)c1S(=O)(=O)N1CCc2nc(COc3ccccc3)c3c(c2C1)CO[C@@H](C)C3,-,0[12.9 µM],-,-,0[11.5 µM],-,
CCOC(=O)/C=C1\NC(C)(C)Cc2cc(OC)c(O)cc21,?,0,0,0,0,0,
CCOc1ccccc1NC(=O)NCc1ccc2c(c1)OCO2,0,0,0,0,0,-,
Cc1cccc(C(=O)NN2C(=O)C3C(c4ccccc4)C=CC(c4ccccc4)C3C2=O)c1 (centres undefined),3.2µM,0,0,0,0,0,
